Compounds with a hit are over-represented: about 2.1% of the library has one in this group of screens.
Arbovirus inh: antivirals against arbovirus infection, primary screen, cell-based, full library, 10K replicate subset; hit rate 0.37% among 200,000; arbovirus infection cell-based antiviral screen; inhibition, % at 10 µM; in the data active means inhibition above about 30%
ROMK primary: ROMK potassium channel modulators, primary screen, cell-based, thallium flux, MLSMR library; Tet-inducible ROMK, thallium flux fluorescence; actives lie on both sides; B-score at 10 µM; hit rate 2% among 130,000;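 active means signal ratio slope over the read window, or its plate-corrected B-score, at least 3 SD from the plate mean, either direction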;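 further: B-score of the F/F0 ratio slope over 7 to 12 s after thallium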
Target sequence (P48048 whole entry, looked up): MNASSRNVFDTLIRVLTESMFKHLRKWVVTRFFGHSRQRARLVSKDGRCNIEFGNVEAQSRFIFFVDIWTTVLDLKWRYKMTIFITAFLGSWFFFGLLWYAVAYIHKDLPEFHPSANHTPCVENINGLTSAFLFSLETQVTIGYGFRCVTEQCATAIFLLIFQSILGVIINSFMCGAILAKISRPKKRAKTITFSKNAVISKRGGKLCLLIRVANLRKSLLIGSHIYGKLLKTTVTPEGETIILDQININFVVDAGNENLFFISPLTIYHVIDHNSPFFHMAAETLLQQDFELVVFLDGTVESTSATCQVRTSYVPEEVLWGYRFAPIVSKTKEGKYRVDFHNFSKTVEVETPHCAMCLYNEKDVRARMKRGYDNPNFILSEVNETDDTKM
m-calpain inh: inhibitors of pig calpain II, primary screen, biochemical, fluorogenic peptide substrate, 1536-well | purified calpain II, 30 min | inhibition, % at 16 µM | hit rate 0.37% among 220,000 | AID 1236, 2008;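 active means inhibition above about 50%, limit read from the data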
HMGR II inh: inhibitors of E. faecalis class II HMGR, primary screen, biochemical, Enterococcus faecalis. purified E. faecalis HMGR, NADPH absorbance 340 nm kinetic. hit rate 0.41% among 190,000. inhibition, % at 10 µM;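 active means inhibition above a set limit, the median over all tested compounds plus 3 SD, cut at about 9.5% in these data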;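 further: enzyme runs in reverse so mevalonate oxidation gives rising NADPH absorbance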
HSV replic up: enhancers of HSV replication in host cells, fold increase, host cell viability. maximum fold increase. HSV replication augmentation in cells. AID 1956, 2009. hit rate 0.005% among 220,000; in the data active means maximum fold increase above about 1.5; tested in PC3 cells
Of the large screens only hits and unclear results are named; the others gave an inactive call.

CC(=O)N1CC2(C)CN(C(C)=O)CC(C)(C1)C2	HMGR II inh 22
COc1ccc(N(CC(=O)Nc2cc(C)cc(C)c2)S(=O)(=O)c2ccccc2[N+](=O)[O-])c(OC)c1	HMGR II inh 9.9
Cc1cccc(NC2=NCC(=O)N2Cc2cccs2)c1	none
CC(C)(C)c1ccccc1NC(=O)NC1CCN(Cc2c(F)cccc2Cl)CC1	none (no result: Arbovirus inh, ROMK primary, HMGR II inh)
CCN(CC)CCCNC1=C(Cl)C(=O)c2ccccc2C1=O	m-calpain inh 51.4
Cc1nn(CC(=O)OCCOc2ccc(Br)cc2)c(C)c1[N+](=O)[O-]	Arbovirus inh 60.7
Cc1nc(=S)c2ccccc2[nH]1	HMGR II inh 14.9
Cn1c(=O)c2c(nc(NCCOc3ccc(C(C)(C)C)cc3)n2C)n(C)c1=O	HMGR II inh 12.7
COc1ccc(Cc2noc(-c3ccccc3)n2)cc1OC	HMGR II inh 15
Cc1noc(C)c1COC(=O)C(c1ccccc1)c1ccccc1	m-calpain inh 57.9
O=C(c1ccc(COc2ccccc2[N+](=O)[O-])o1)N1CCCCCC1	HMGR II inh 11.6 (no result: ROMK primary)
CCCn1nc(C(=O)Oc2ccc3c(C)cc(=O)oc3c2)c2ccccc2c1=O	none
COc1cc(C(=O)Nc2ccc(-n3cnnn3)c(C)c2)cc(OC)c1OC	none (no result: ROMK primary)
CCCc1nc(SCC(=O)c2ccccc2)c2c(=O)n(C)c(=O)n(C)c2n1	m-calpain inh 52.7 (no result: ROMK primary)
Cc1ccc(NC2=C/C(=N/S(=O)(=O)c3cccs3)c3ccccc3C2=O)cc1C	m-calpain inh 50.1 (no result: HSV replic up)
COc1n[nH]c(C(=O)Nc2nc3ccccc3s2)c1[N+](=O)[O-]	none
COc1ccc(/C=C(/NC(=O)/C=C/c2ccccc2)C(=O)NCCCCCC(=O)O)cc1	none (no result: Arbovirus inh, ROMK primary, HMGR II inh)
Cc1ncsc1CCC(=O)N1CCCC(C(=O)c2ccc3c(c2)OCO3)C1 (configuration not stated)	none
CN(Cc1ccccc1NC(=O)c1ccc(S(=O)(=O)N(C)C)cc1)C1CCCCC1	Arbovirus inh 47.5
C=CCN1C(=O)N/C(=C/c2ccc(N3CCOCC3)o2)C1=O	ROMK primary -3.79
CCn1ncc([C@@H]2C[C@H]3CN(Cc4cccc(Cl)c4)C(=O)[C@]34CCCN24)c1C	none
O=C(Nc1cccc(NC(=O)c2cccs2)c1)c1ccco1	Arbovirus inh 64 (no result: ROMK primary)
CC(=O)Nc1ccc2nc(NC(=O)COc3cccc(C)c3)sc2c1	none
c1ccc(-c2cnn3c(-c4ccccc4)c(-c4ccccc4)nc3n2)cc1	HSV replic up inconclusive (no result: ROMK primary)
CCCN1C(=O)/C(=C/c2ccc(C)s2)NC1=S	ROMK primary 5.52
COC(=O)CNC(=O)c1sc2ncn(CC(=O)Nc3ccc(C)c(Cl)c3)c(=O)c2c1C	m-calpain inh 51.6
CC(C)c1ccc(OCc2ccc(C(=O)O)o2)cc1	none (no result: Arbovirus inh, ROMK primary, HMGR II inh)
CCOc1ccc(-n2c(=O)[nH]c3sc4c(c3c2=O)CCCC4)cc1	Arbovirus inh 39.7
COc1ccc(N(CC(=O)Nc2ccc(F)cc2)S(=O)(=O)c2ccccc2[N+](=O)[O-])c(OC)c1	none
C#CCn1c(-c2cccs2)nc2ccccc21	HMGR II inh 14.2
CC(=O)Oc1cc(C(C)C)c(OCCN(C)C)cc1C	HMGR II inh 9.7
COc1ccc(C(=O)NCCc2nnc3ccc(SCC(=O)Nc4cc(C)on4)nn23)cc1	none
CO/N=C/c1ccc(Sc2ccccc2)c([N+](=O)[O-])c1	none
COc1cccc(C(=O)NC2CC3CCCC(C2)N3S(=O)(=O)c2ccccc2)c1 (configuration not stated)	none (no result: Arbovirus inh, ROMK primary, HMGR II inh)
O=C(O)c1cccc(NC(=S)N/N=C/c2ccccc2OCc2cccc(Br)c2)c1	m-calpain inh 55.8
COc1ccc(CNc2nc3c(c(=O)n(Cc4ccc(Br)cc4)c(=O)n3C)n2C)cc1	m-calpain inh 88.5
Cc1cc(NC(=O)CSc2nnc(-c3ccncc3)n2-c2ccc(F)cc2)no1	none
O=C(Nc1ccc(F)c([N+](=O)[O-])c1)c1ccc2c(c1)C(=O)OC2=O	none (no result: Arbovirus inh, ROMK primary, HMGR II inh)
CCCC(=O)Nc1cccc(NC(=O)c2ccc([N+](=O)[O-])cc2Cl)c1	Arbovirus inh 45.1 (no result: ROMK primary)
Cc1nn(-c2ccccc2)c2nc(C(F)(F)F)[nH]c(=O)c12	Arbovirus inh 37.2 (no result: ROMK primary)
N#Cc1c(-c2ccccc2)nc(SCC(=O)Nc2nnc(C(F)(F)F)s2)[nH]c1=O	Arbovirus inh 73.1, HMGR II inh 13.0
CCOC(=O)C1=C(COC(=O)C2(C)CC2(Cl)Cl)NC(=O)NC1c1ccccc1 (configuration not stated)	none
COC(=O)c1ccccc1NC(=O)CN1CCC(n2nnc3cc(C(F)(F)F)ccc32)CC1	Arbovirus inh 31.7 (no result: HSV replic up)
CC(C)NCC(O)(c1ccc(Cl)cc1)c1ccc(Cl)cc1	HMGR II inh 13.1
Cc1ccc(S(=O)(=O)N2CCCC(C(=O)NCc3ccco3)C2)cc1Cl (configuration not stated)	HMGR II inh 12.5 (no result: ROMK primary)
N#Cc1c2ccc(O)cc2n2ccccc12	ROMK primary -4.72
O=[N+]([O-])c1ccc(-c2c(O)c3ccccc3c3nc4ccccc4nc23)cc1	Arbovirus inh 32
COc1cccc(NC(=O)CN(C)CC(=O)Nc2ccc(Cl)cc2[N+](=O)[O-])c1	m-calpain inh 55.1
CCc1cc2c(=O)c(-c3cscn3)coc2c(CN(C)C)c1O	Arbovirus inh 38.5
CCCn1c2c(c(O)c(C(=O)Nc3nc(C)cs3)c1=O)CCCC2	none (no result: ROMK primary)
COC(=O)N1CCCc2cc(C)ccc21	HMGR II inh 11.3
CCCCn1c(SCC(=O)N2CCN(c3ccccc3)CC2)nc2ccsc2c1=O	Arbovirus inh 34 (no result: ROMK primary)
O=C(Oc1ccc(Cl)c2cccnc12)C12CC3CC(CC(C3)C1)C2	m-calpain inh 56.3 (no result: ROMK primary)
CC(C)Cn1c(N)c(C(=O)COC(=O)c2ccc(Cl)cc2)c(=O)n(C)c1=O	m-calpain inh 81.2
Cc1ccc(Nc2ccc(NCc3ccccc3)nn2)cc1C	none
COc1ccc(NC(=S)NNC(=O)CNc2ccc(Cl)cc2)cc1	none
CC(C)(C)c1ccc(C(=O)N/N=C/c2ccc(OCCCF)cc2)cc1	none
O=C1CSC(c2cccnc2)N1c1cccc(Cl)c1 (configuration not stated)	HMGR II inh 12.9
COc1cc(C)ccc1S(=O)(=O)n1nc(C)cc1C	none
Cc1cccc(OCC(=O)NNC(=O)CCc2ccccc2)c1	HMGR II inh 52.5
CCOCc1nnc(NC(=O)c2cc(OC)c(OC)cc2[N+](=O)[O-])s1	none
O=C(NCCCn1ccnc1)c1nn2c(C(F)(F)F)cc(-c3ccccc3)nc2c1Cl	none
CCn1cc(C(=O)NCC(=O)OC)c2cc(OC)c(OC)cc2c1=O	none (no result: ROMK primary)
O=C(CCCCCNC(=S)Nc1ccc(Cl)cc1)C[N+](=O)[O-]	none
CC(NC(=O)c1ccco1)C(=O)OC(C)C(=O)NCc1ccccc1 (configuration not stated)	none
CCn1c(SCC(N)=O)nc2sc3c(c2c1=O)CCN(C)C3	none (no result: Arbovirus inh, ROMK primary, HMGR II inh)
Cc1noc(C)c1COC(=O)/C=C/c1ccccc1Cl	none
FC(F)(F)c1nc(=S)c2ccccc2[nH]1	none (no result: HSV replic up)
NC1=NC2(CCCCC2)N=C(Nc2ccc(Br)cc2)N1	none (no result: ROMK primary)
Cn1ncc(C(=O)Nc2ccc(Cl)cc2)c1C(F)(F)F	none (no result: Arbovirus inh, ROMK primary, HMGR II inh)
